High-throughput results from PubChem BioAssay.
ELG1 genotoxic = genotoxicity induction in ELG1-luciferase HEK293T cells; HEK293T ELG1-luciferase reporter, luminescence, 16 h; Potency, µM (titrated, usually from 46 µM), for inactives: at the highest dose activity change, positive = activation, most hits filed as activators; actives 1.3% (n = 330,000); AID 504466; also: % of control where 0% means no effect; nearly all actives have a fitted effect of over 60% in size
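Screening used a luciferase reporter fused to human ELG1 in HEK293T cells. Luminescence was read on a CCD plate imager after 16 hr exposure and 30 min ONE-Glo incubation.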
NPC1 prom act = NPC1 promoter activation; Huh7 NPC1 promoter luciferase reporter, 24 h; Potency, µM (highest dose often 9.22 µM), for inactives: top-dose activation, most hits filed as activators; actives 2.4% (n = 320,000); AID 485313; also: % of control where 0% means no effect; nearly all actives have a fitted effect of over 60% in size
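Luminescence read-out of NPC1 promoter-driven luciferase in stably transfected Huh7 cells; compounds delivered in DMSO and left 24 h at 37C, 5% CO2, qHTS titration format.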
ELG1 DNA repair = blocks ELG1-dependent DNA repair in HEK293T cells | HEK293T ELG1-luciferase reporter, luminescence, 16 h; DNA damage induced by 5-fluorouridine | actives 2.3% (n = 330,000) | AID 504467 | Potency, µM (top dose mostly 46.1 µM), inactives show top-dose activity change, negative = inhibition, actives largely listed as inhibitors; also: % is scaled to controls: 0 for no effect and ±100 for the full control effect; nearly all actives have a fitted effect of over 55% in size
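Reporter activity after DNA damage by 5-fluorouridine is monitored. Compound-treated cells incubate 16 hr at 37 °C, then ONE-Glo is added for 30 min before luminescence reading.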
Rab9 prom act = activates the Rab9 promoter | Huh7 Rab9 promoter-luciferase reporter, luminescence, 24 h | Potency, µM (top dose mostly 9.22 µM), for the others: at the top dose activation, negative = inhibition, hits mostly activators | actives 2.8% (n = 320,000) | AID 485297; also: % of control where 0% means no effect; nearly all actives have a fitted effect of over 60% in size
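Rab9 promoter-driven luciferase in stably transfected Huh7 cells; 1500 cells/well rested 2 h, exposed to compound in DMSO for 24 h at 37 °C, 5% CO2. Luminescence read 10 min after adding luciferase reagent at ambient temperature.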
SMN2 splice enh = increases expression of the SMN2 splice variant | HEK293 SMN2-luciferase splicing reporter, luminescence, 30-36 h | Potency, µM (highest dose often 46.1 µM), for inactives: at the top dose activity change, positive = activation, hits mostly activators | actives 2.8% (n = 210,000); also: % of control where 0% means no effect; nearly all actives have a fitted effect of over 55% in size
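HEK293 cells carry an SMN2 minigene-luciferase reporter in which exon 7 inclusion puts luciferase in frame. Cells were seeded at 2000 cells/well, attached for 10-12 hours, then exposed to compounds for 30-36 hours at 37C before ONE-Glo luminescence.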
FLuc modulator = firefly luciferase modulation, counter-screen for miR-21 project; AID 588342; Potency, µM (doses to about 57.5 µM), for inactives: top-dose activity change, negative = inhibition, hits mostly inhibitors; P08659; purified FLuc, Km substrates, luminescence inhibition; actives 6.9% (n = 360,000);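 also: plate controls were vehicle for no effect and reference inhibitor for full effect; nearly all actives have a fitted effect of over 55% in size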
Target sequence (P08659 whole entry, looked up): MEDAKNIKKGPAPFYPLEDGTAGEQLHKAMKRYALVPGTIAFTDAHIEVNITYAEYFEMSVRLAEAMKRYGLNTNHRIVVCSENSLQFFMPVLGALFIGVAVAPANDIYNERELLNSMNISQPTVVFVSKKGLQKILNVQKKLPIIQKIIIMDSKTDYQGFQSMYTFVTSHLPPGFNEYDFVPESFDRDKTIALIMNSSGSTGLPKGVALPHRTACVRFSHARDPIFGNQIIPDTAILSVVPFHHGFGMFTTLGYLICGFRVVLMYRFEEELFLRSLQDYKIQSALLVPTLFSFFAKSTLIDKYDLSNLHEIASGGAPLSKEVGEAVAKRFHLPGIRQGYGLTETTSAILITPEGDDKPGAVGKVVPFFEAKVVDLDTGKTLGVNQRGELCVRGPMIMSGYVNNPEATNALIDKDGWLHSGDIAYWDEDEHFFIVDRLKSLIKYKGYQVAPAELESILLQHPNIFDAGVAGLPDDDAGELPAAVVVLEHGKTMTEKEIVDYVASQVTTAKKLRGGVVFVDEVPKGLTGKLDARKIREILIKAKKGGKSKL
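Purified P. pyralis luciferase (10nM final) with 10uM D-luciferin and 10uM ATP (Km levels) in 50mM Tris acetate pH 7.5, 10mM Mg acetate, 0.01% Tween-20, 0.05% BSA; qHTS 6-point titration, ~60 µM downward; luminescence read.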
* hit, by the source's call; [ ] = another dose, or the depositor's remark. The list is not random: actives were taken first. Their share in the collection is about 9.4%. Calls follow the shape of the dose curve; as a rule, active = well fitted curve in the direction sought with a large enough effect; inconclusive = small, poorly fitted or top-dose-only effect, or another doubt; inactive = no such curve, though single readings can be large; an effect the other way counts as inactive or inconclusive. Potency is read from the fitted curve at half-maximal effect.

NCCNC(=S)S was read as SMN2 splice enh 1.5%[9.22 µM].
Cc1ccc(-c2cc(C(F)(F)F)n3ncc(-c4ccccc4)c3n2)cc1 was read as SMN2 splice enh 11.6% and FLuc modulator -0.3%.
O=C(N/N=C/c1ccco1)c1cc(-c2cccc(Br)c2)nc2ccccc12 was read as ELG1 genotoxic -0.7%, NPC1 prom act -0.2%, ELG1 DNA repair inconclusive, Rab9 prom act -0.3%, SMN2 splice enh -46.1% and FLuc modulator 4.78µM*.
O=C(Nc1ccc2ncccc2c1)Nc1ccc2ncccc2c1 was read as ELG1 genotoxic 0.4%, NPC1 prom act inconclusive, ELG1 DNA repair inconclusive, Rab9 prom act 27.4%, SMN2 splice enh 1.4%[9.22 µM] and FLuc modulator 6.75µM*.
`c1ccc(-c2cnc(-c3ccccc3)nc2)cc1` gave ELG1 genotoxic inconclusive, NPC1 prom act 0.562µM*, ELG1 DNA repair inconclusive, Rab9 prom act 0.355µM*, SMN2 splice enh 7.08µM* and FLuc modulator 0.301µM*.
`COc1cc(NC(=O)c2ccc3oc(=O)c(S(=O)(=O)c4ccccc4)cc3c2)cc(OC)c1` gave SMN2 splice enh 0.1% and FLuc modulator 6.0%.
Screening O=C(Nc1nccs1)c1ccc2ccccc2n1 returned ELG1 genotoxic inconclusive, NPC1 prom act 3.98µM*, ELG1 DNA repair inconclusive, Rab9 prom act inconclusive and FLuc modulator 3.38µM*.
COc1ccc(C(=O)Nc2cc(C(C)C)c(O)c(S(=O)(=O)c3ccc(Cl)cc3)c2C)cc1 was read as SMN2 splice enh 11.2µM* and FLuc modulator inconclusive.
For CCOC(=O)c1cc(-c2cccc(C(F)(F)F)c2)nc2nc(SC)[nH]c(=O)c12 the results were ELG1 genotoxic -5.9%, NPC1 prom act -2.0%, ELG1 DNA repair inconclusive, Rab9 prom act -2.4%, SMN2 splice enh 4.7% and FLuc modulator 12µM*.
For Cc1nonc1C(=O)N/N=C/c1ccccc1 the results were ELG1 genotoxic 2.8%, NPC1 prom act -0.1%, ELG1 DNA repair 15.6%, Rab9 prom act -1.2% and FLuc modulator 10.7µM*.
Cc1ccc(Nc2nnc(SCC(=O)NCc3ccco3)s2)cc1 was read as ELG1 genotoxic 1.0%, NPC1 prom act 20.9%, ELG1 DNA repair 7.1%, Rab9 prom act 5.6%, SMN2 splice enh 8.2% and FLuc modulator 13.5µM*.
`O=C(CCS(=O)(=O)c1ccccc1)Nc1ccc(-c2nc3ccccc3s2)c(O)c1` gave ELG1 genotoxic 14.1%, NPC1 prom act inconclusive, ELG1 DNA repair inconclusive, Rab9 prom act 1.26µM*, SMN2 splice enh 2.51µM* and FLuc modulator 2.6%.
C/C(=N\NC(=O)COc1ccccc1F)c1cc2ccccc2o1 was read as ELG1 genotoxic inconclusive, NPC1 prom act inconclusive, ELG1 DNA repair inconclusive, Rab9 prom act inconclusive, SMN2 splice enh inconclusive and FLuc modulator 10.7µM*.
Screening Cc1ccc2c(c1)-c1ncc(C(=O)c3ccccc3O)cc1CO2 returned SMN2 splice enh -16.0% and FLuc modulator inconclusive.
For CCOc1cccc(CC(=O)N2CCc3c([nH]c4ccccc34)C2c2ccc(C)cc2)c1OCC (centres undefined) the results were FLuc modulator 4.2%.
Screening Cc1ccc(SCC(=O)Nc2ccc3oc(-c4cccc(Cl)c4)nc3c2)cc1 returned FLuc modulator -6.5%.
Screening CC1(C)Oc2ccc3ccc(=O)oc3c2-c2cnoc21 returned ELG1 genotoxic -12.3%, NPC1 prom act -1.8%, ELG1 DNA repair 13.8%, Rab9 prom act 1.3%, SMN2 splice enh 4.9% and FLuc modulator -12.6%.
`CCc1ccccc1NC(=O)CN(c1cc(C(F)(F)F)ccc1Cl)S(=O)(=O)c1ccccc1` gave SMN2 splice enh -2.9% and FLuc modulator -5.7%.
`CCOC(=O)N/N=C/c1cn(Cc2ccc(Cl)cc2)c2ccccc12` gave ELG1 genotoxic 3.9%, NPC1 prom act 8.4%, ELG1 DNA repair 28.4%, Rab9 prom act 0.4%, SMN2 splice enh -28.7% and FLuc modulator -3.4%.
`COc1ccc(O)c(/C=N/NC(=O)c2cccc(N3CCCC3=O)c2)c1` gave ELG1 genotoxic 12.8%, NPC1 prom act -39.1%, ELG1 DNA repair -25.2%, Rab9 prom act -8.3% and FLuc modulator 10.7µM*.
`Cc1ccc2[nH]c3c(N4CCCCCC4)ncnc3c2c1` gave ELG1 genotoxic -26.7%, NPC1 prom act -5.7%, ELG1 DNA repair 10.3µM*, Rab9 prom act -14.7%, SMN2 splice enh -69.3% and FLuc modulator 19µM*.
`O=C1CCC=C1C(O)c1ccc2c(c1)OCO2` (centres undefined) gave SMN2 splice enh 1.4%.
For COCc1nc(-c2ccc(-c3ccc(OC)cc3)nc2OC)no1 the results were ELG1 genotoxic 11.8%, NPC1 prom act 12.9%, ELG1 DNA repair inconclusive, Rab9 prom act 23.6%, SMN2 splice enh 18.9% and FLuc modulator inconclusive.
COc1cc(C(=O)N/N=C/c2ccc3c(c2)c2ccccc2n3C)ccc1O was read as ELG1 genotoxic -8.7%, NPC1 prom act -14.8%, ELG1 DNA repair -16.2%, Rab9 prom act -0.4% and FLuc modulator 10.7µM*.
`Cc1cc(N/N=C/c2cccc(F)c2)nc(NCc2ccccc2)n1` gave ELG1 genotoxic -1.5%, NPC1 prom act 0.7%, ELG1 DNA repair 8.9%, Rab9 prom act 4.0% and FLuc modulator 12µM*.
COc1cccc(N=c2oc3cc(O)ccc3cc2C(=O)NCC2CCCO2)c1 (centres undefined) was read as ELG1 genotoxic -3.4%, NPC1 prom act -1.0%, ELG1 DNA repair 4.11µM*, Rab9 prom act 4.9%, SMN2 splice enh -5.2% and FLuc modulator 0.3%.
Screening COc1ccc(-c2nc3ccccc3o2)cc1NC(=O)C(C)(C)Oc1ccc(Br)cc1 returned SMN2 splice enh -5.8% and FLuc modulator -4.8%.
